From PubChem BioAssay
DT40 TDP1 no CPT: qHTS for Inhibitors of human tyrosyl-DNA phosphodiesterase 1 (TDP1): qHTS in cells in absence of CPT. DT40 Tdp1-/- hTDP1 cells, no CPT, ATP luminescence, 48 h. Potency, µM (series often up to 46.2 µM), for inactives: at the highest dose activity change, negative = growth inhibition, hits mostly inhibitors. 420,000 tested, 15% active; further: potency means the concentration at half of the fitted maximal effect; nearly all actives have a fitted effect of over 55% in size
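Stably hTDP1-transfected Tdp1-null chicken DT40 cells were treated with library compounds minus camptothecin and grown for at least 48 hr at 37 °C, after which cellular ATP was quantified by luminescence.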
TDP1 cell CPT: qHTS for Inhibitors of human tyrosyl-DNA phosphodiesterase 1 (TDP1): qHTS in cells in presence of CPT | chicken DT40 Tdp1-/-;hTDP1 cells + 20 nM CPT, ATP luminescence, 48 h | 420,000 tested, 12% active | AID 686979, 2013 | Potency, µM (doses to about 46.2 µM), without a hit: at the highest dose activity change, negative = growth inhibition, most hits filed as inhibitors; further: potency means the concentration at half of the fitted maximal effect; nearly all actives have a fitted effect of over 55% in size
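Chicken DT40 Tdp1-/- cells stably complemented with human TDP1 were seeded at 400 cells/well in medium containing 20 nM camptothecin, exposed to pin-transferred compounds, and grown at 37 °C for at least 48 hr. Viability was read as ATP luminescence.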
Gal4-VP16 FLuc: VP16 counterscreen qHTS for inhibitors of ROR gamma transcriptional activity; AID 2546, 2010; 310,000 tested, 3.5% active; Drosophila S2 Gal4-VP16 UAS-luciferase, luminescence, 20 h; Potency, µM (highest dose often 53.6 µM), for the others: top-dose activity, negative = inhibition, usual class: inhibitors;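 further: Gal4-VP16 expression switched on by copper sulfate through the metallothionein promoter; potency means the concentration at half of the fitted maximal effect; nearly all actives have a fitted effect of over 50% in size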
ELG1 repair inh: qHTS screen for small molecules that inhibit ELG1-dependent DNA repair in human embryonic kidney (HEK293T) cells expressing luciferase-tagged ELG1. Potency, µM (series often up to 46.1 µM), without a hit: top-dose activity change, negative = inhibition, actives largely listed as inhibitors. 330,000 tested, 2.3% active. HEK293T ELG1-luciferase reporter, luminescence, 16 h; DNA damage induced by 5-fluorouridine. AID 504467, 2011; further: potency means the concentration at half of the fitted maximal effect; nearly all actives have a fitted effect of over 55% in size
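5-Fluorouridine DNA damage + compound/DMSO, 2,000 cells/well, 16 h, 37 °C/5% CO2. ONE-Glo, 30 min RT, luminescence. Readout = decrease in reporter signal.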
RORg inh: qHTS for inhibitors of ROR gamma transcriptional activity; Drosophila S2 Gal4-RORgamma UAS-luciferase reporter, 20 h; AID 2551, 2010; Potency, µM (doses to about 53.6 µM), without a hit: top-dose activity change, negative = inhibition, most hits filed as inhibitors; 310,000 tested, 5.4% active; Nuclear receptor ROR-gamma (Mus musculus), P51450; further: potency means the concentration at half of the fitted maximal effect; nearly all actives have a fitted effect of over 60% in size
Target sequence (P51450 whole entry, looked up, the tested form may be a part): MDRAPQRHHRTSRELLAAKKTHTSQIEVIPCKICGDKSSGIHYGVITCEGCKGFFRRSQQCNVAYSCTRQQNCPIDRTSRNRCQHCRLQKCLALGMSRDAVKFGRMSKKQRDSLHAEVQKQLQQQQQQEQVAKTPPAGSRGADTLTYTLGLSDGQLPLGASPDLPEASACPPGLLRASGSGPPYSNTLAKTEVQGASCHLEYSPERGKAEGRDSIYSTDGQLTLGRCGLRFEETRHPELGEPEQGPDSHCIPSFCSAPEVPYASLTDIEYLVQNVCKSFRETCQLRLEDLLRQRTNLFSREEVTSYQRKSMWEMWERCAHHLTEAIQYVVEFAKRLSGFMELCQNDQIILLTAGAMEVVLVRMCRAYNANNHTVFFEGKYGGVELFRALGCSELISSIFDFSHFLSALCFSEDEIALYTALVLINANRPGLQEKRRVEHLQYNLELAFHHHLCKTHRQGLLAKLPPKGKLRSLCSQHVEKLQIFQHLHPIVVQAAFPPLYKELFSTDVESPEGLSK
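Compounds are pin-transferred onto Drosophila Schneider cells expressing a copper-inducible Gal4–ROR gamma transactivation domain fusion. After 1 hr, copper sulfate is added to 700 uM final; luciferase is read 20 hr later.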
IL1B secr inh: qHTS for Inhibitors of Inflammasome Signaling: IL-1-beta AlphaLISA Primary Screen; 360,000 tested, 4.7% active; AID 743279, 2014; activity change, % at 57.5 µM; THP-1 LPS/ATP IL-1B secretion, AlphaLISA, 16 h; hits give low values; in the data active means activity change below about -50%; inconclusive means mostly about -30% to -49%
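Secreted IL-1B measured by AlphaLISA bead assay after 16 h compound exposure of THP-1 cells; compounds (final up to 57.5 uM) added 1 h before LPS (250 ng/mL) and ATP (1.25 mM) stimulation; lower signal means less secretion.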
* = called active by the depositor; ? = inconclusive; nt = no result shown; [ ] = remark or other dose. This is a sample that favours compounds with a hit; in the whole collection about 21% have one here. Unless noted, the call rests on the fitted dose curve; in most records, active means well fitted curve in the direction sought with a large enough effect; inconclusive means small, poorly fitted or top-dose-only effect, or another doubt; inactive means no such curve, though single readings can be large; an effect the other way counts as inactive or inconclusive. On the % scale 0 is the no-effect control and ±100 the full control effect.

SMILES	DT40 TDP1 no CPT	TDP1 cell CPT	Gal4-VP16 FLuc	ELG1 repair inh	RORg inh	IL1B secr inh
O=C(NCCCN1CCN(c2ccccc2F)CC1)C1COc2ccccc2C1 (stereo unspecified)	?	26µM*	nt	nt	nt	nt
C=CCn1c(SCC(=O)Nc2cc(C)on2)nc2sc3c(c2c1=O)CCCC3	9.2µM*	23µM*	4%	-2%	-5%	20
CCNC(=O)C1(C)CCN(C(=O)c2ccc(OC)c(OC)c2)C1 (stereo unspecified)	-1%	-7%	nt	nt	nt	12
C[C@@H]1CN([C@@H](C)CO)C(=O)Cc2cc(NC(=O)Nc3ccc4c(c3)OCO4)ccc2O[C@@H]1CN(C)C(=O)NC1CCCCC1	?	?	nt	-10%	nt	0
CC(C(=O)Nc1ccc(OCc2ccccc2)cc1)N1CCCC1 (stereo unspecified)	?	14%	5%	?	5%	-17
O=C(CC12CC3CC(CC(C3)C1)C2)NCC(=O)OCc1cc(=O)oc2ccc3ccccc3c12	18µM*	?	-20%	1%	-21%	-9
NC(=O)c1cc2cc(Br)ccc2oc1=NCc1ccccc1	-29%	-25%	11%	24%	-19%	-65*
N[C@@H](CO)C(=O)O	-13%	9%	-1%	nt	-1%	nt
CCc1nc2nc(C)cc(Nc3ccc(Br)cc3F)n2n1	?	16µM*	nt	nt	nt	nt
CCOc1ccccc1CNc1ccc(O)cc1	?	16µM*	-10%[10 µM]	?	-36%	38
Nc1cccc(C2=Nc3cccc4cccc(c34)N2)c1	?	?	-8%	-12%	-25%	-9
COCCn1c(-c2ccc(SC)cc2)nc2c1c(=O)[nH]c(=O)n2CC(C)C	-26%	-14%	-2%	0%	40%	23
COc1ccc(Cc2n[nH]c(=S)n2-c2ccc3c(c2)OCCO3)cc1	?	-16%	-1%	-11%	8.9µM*	31
C/C(CC(=O)Nc1cc(C)ccn1)=N\NC(=O)c1ccccc1C	-11%	3%	?	?	8.9µM*	-12
COc1ccc(N(CC(O)Cn2cnc3ccccc32)S(=O)(=O)c2ccc(C)cc2)cc1 (stereo unspecified)	?	-24%	?	?	38%	8
CC(C)(C)c1ccc(C(=O)Nc2cccc(C(=O)N3CCOCC3)c2)cc1	?	15µM*	?	?	-25%	-5
Cc1ccc(S(=O)(=O)N2CCOCC2)cc1NC(=O)c1cc2c(s1)CCC2	16µM*	?	0%	23µM*	11%	?
COc1ccc(Cn2nc(-c3ccccc3)c(N3CCCCC3)cc2=O)cc1	12µM*	?	-14%	-11%	?	-232*
C[C@H](NS(=O)(=O)c1ccccc1)C(=O)N1CCN(C(c2ccccc2)c2ccccc2)CC1	?	?	nt	26µM*	nt	-24
CCOc1ccc(N(C(C)C(=O)N2CCCC2)S(C)(=O)=O)cc1 (stereo unspecified)	15µM*	?	-15%	-5%	6%	4
Cc1ccc(NC(=O)/C=C/c2cccc(C(F)(F)F)c2)cc1	?	-1%	0%	-6%	?	-23
CC(=O)Nc1nc2ccccc2n1CCOc1ccccc1Cl	15µM*	?	1.3µM*	?	0.79µM*	27
Cn1c(N)c(C(=O)COC(=O)CSc2cccc3cccc(Cl)c23)c(=O)n(C)c1=O	-28%	-18%	-7%	-1%	1%	9
C#CCOc1ccc(C(=O)N(C)c2ccccc2I)cc1	nt	nt	-1%	nt	-1%	nt
NS(=O)(=O)c1cccc(NC(=O)CCSc2ccc(Cl)cc2)c1	12µM*	?	-10%	2%	7%	20
SMILES	DT40 TDP1 no CPT	TDP1 cell CPT	Gal4-VP16 FLuc	ELG1 repair inh	RORg inh	IL1B secr inh
Cc1cc(OCCCn2ccnc2)ccc1[N+](=O)[O-]	?	-29%	-7%	2%	-33%	-79*
COC(=O)C1=C(C)OC(N)=C(C#N)C1c1cccnc1 (stereo unspecified)	?	21µM*	-5%	10%	-5%	5
O=C(Nc1cccc(S(=O)(=O)N2CCCC2)c1)c1cccnc1	0%	-18%	3%	-2%	-8%	36
O=C(Cc1ccccc1)Nc1nc2ccc(Cl)cc2c2nc(-c3ccco3)nn12	-27%	-5%	6%	nt	-17%	nt
COc1cc(OC)cc(C(=O)Nc2ccc(S(=O)(=O)N3CCCCC3c3cccnc3)cc2)c1 (stereo unspecified)	26µM*	?	nt	nt	nt	nt
CCc1ccc(C(=O)c2c(N)c(-c3nc(-c4ccc5c(c4)OCO5)cs3)c3ccccn23)cc1	-21%	-9%	nt	nt	nt	nt
COc1ccc(Nc2nc(-c3cccs3)nc3ccccc23)c(OC)c1	13µM*	16µM*	-6%	?	-3%	-16
Cc1ccc(N(C(=O)c2csnn2)C(C(=O)NC2CCCCC2)c2ccccn2)cc1C (stereo unspecified)	-16%	-5%	4%	-3%	16%	8
COc1ccc(C)cc1N(CC(=O)NCCSCc1cccc(Cl)c1)S(C)(=O)=O	?	16µM*	-5%	?	28%	-9
CCC(=O)N1c2ccccc2CC1C(=O)NCCN1CCN(c2cccc(Cl)c2)CC1 (stereo unspecified)	?	23µM*	nt	nt	nt	nt
O=C(O)/C=C/C(=O)Nc1ccccc1-c1ccccc1	10µM*	8.2µM*	-10%	0%	12%	-15
Cc1ccc(C(C)C)c(OCC(=O)NNC(=O)Nc2ccccc2)c1	?	-29%	nt	nt	nt	-76*
O=C1C(=Cc2ccc(Cl)cc2)CCc2ccccc21	?	21µM*	nt	nt	nt	-9
COc1ccc(-c2cc(-c3ccccc3)c(C#N)c(SCC(=O)Nc3ncc(C)s3)n2)cc1	?	-20%	9%	?	20%	5
